From PubChem BioAssay AID894 (National Center for Advancing Translational Sciences (NCATS), 2007)
Where “and” joins values, the source holds several entries; their conditions need not be identical. Identical values can stand only once. The campaign covered roughly 150,000 compounds. About 6,500 (4.3%) were called active. Another 12% or so got no clear call; they are omitted. The full list was thinned out, with actives kept by preference. Some compounds were tested as several samples or in several runs, with calls that do not always agree. Values without a mark were called inactive. The call rests on the fitted dose curve; in most records, active means well fitted inhibition curve with a large enough effect (not every such curve was filed as active); inconclusive means small, poorly fitted or top-dose-only effect, or another doubt; inactive means no such curve, though single readings can be large or run the other way.

biological target: 15-hydroxyprostaglandin dehydrogenase [NAD(+)] (Homo sapiens) (UniProt P15428); experiment: qHTS Assay for Inhibitors of HPGD (15-Hydroxyprostaglandin Dehydrogenase); settings: purified HPGD, NADH fluorescence kinetic, PGE2 substrate; activity change, negative = inhibition: active compounds read low
Source text: Human 15-Hydroxyprostaglandin dehydrogenase (HPGD) catalyzes the inactivation of prostaglandin E2, and plays a major role in cancer biology by antagonizing the oncogenic potential of cyclooxygenase type 2 (COX2). Assays are available, based on absorbance/fluorescence increase of NADH with the substrate 15-OH prostaglandin E2. References 1. Myung SJ, Rerko RM, Yan M, Platzer P, Guda K, Dotson A, Lawrence E, Dannenberg AJ, Lovgren AK, Luo G, Pretlow TP, Newman RA, Willis J, Dawson D, Markowitz SD. 15-Hydroxyprostaglandin dehydrogenase is an in vivo suppressor of colon tumorigenesis. […] 2. Yan M, Rerko RM, Platzer P, Dawson D, Willis J, Tong M, Lawrence E, Lutterbaugh J, Lu S, Willson JK, Luo G, Hensold J, Tai HH, Wilson K, Markowitz SD. 15-Hydroxyprostaglandin dehydrogenase, a COX-2 oncogene antagonist, is a TGF-beta-induced suppressor of human gastrointestinal cancers. Proc Natl Acad Sci U S A. 2004 Dec 14;101(50):17468-73. 3. Yang L, Amann JM, Kikuchi T, Porta R, Guix M, Gonzalez A, Park KH, Billheimer D, Arteaga CL, Tai HH, Dubois R, Carbone DP, Johnson DH. Inhibition of Epidermal Growth Factor Receptor Signaling Elevates 15-Hydroxyprostaglandin Dehydrogenase in Non-Small-Cell Lung Cancer. Cancer Res. 2007 Jun 15;67(12):5587-5593. Inhibition of HPGD activity was screened by utilizing prostaglandin as an electron donor and NAD+ as an electron acceptor/cofactor. An increase in the fluorescence intensity due to conversion of NAD+ to NADH was used to measure the enzyme activity. NIH Chemical Genomics Center [NCGC] Structural Genomics Consortium [SGC]
Buffer: 50 mM Tris-HCl, 0.01% Tween 20, pH 8. Enzyme Buffer: 50 mM Tris-HCl, 0.5 mM NAD+ and 0.01% Tween 20, pH 8. Reagents/Controls: Buffer in columns 3 and 4 as negative control (no enzyme). Substrate/cofactor solution: 1 mM NAD+ and 30 uM prostaglandin (Sigma, prostaglandin E2, # P5640) final concentrations dispensed throughout the plate. Enzyme: 20 nM HPGD final concentration in columns 1, 2, 5-48. Column 1 and 2 is neutral (100% activity). A titration of control inhibitor GW5074 (G6416 Sigma-Aldrich, St. Louis, MO) top concentration 10 mM in DMSO, then 1:2 dilution for a total of 16 concentrations in duplicate) was pin-transferred into column 2. Assay Steps: Three uL of enzyme were dispensed to 1536-well Greiner black solid bottom plates. Compounds and control inhibitor (23 nL) were transferred via Kalypsys PinTool. The plates were incubated for 15 min at room temperature, and then 1 uL of substrate/cofactor solution was added to start the reaction. The plates were immediately transferred to and read 5 times every 30 seconds on ViewLux High-throughput CCD imager (Perkin-Elmer) using 360 nm excitation and 450 nm emission fluorescence protocol. The fluorescence intensity difference between the last and the first time points was used to compute reaction progress.
On the % scale 0 is the no-effect control and ±100 the full control effect; potency means the concentration at half of the fitted maximal effect.

Chain of 15-hydroxyprostaglandin dehydrogenase [NAD(+)] (Homo sapiens) (P15428 whole entry, looked up): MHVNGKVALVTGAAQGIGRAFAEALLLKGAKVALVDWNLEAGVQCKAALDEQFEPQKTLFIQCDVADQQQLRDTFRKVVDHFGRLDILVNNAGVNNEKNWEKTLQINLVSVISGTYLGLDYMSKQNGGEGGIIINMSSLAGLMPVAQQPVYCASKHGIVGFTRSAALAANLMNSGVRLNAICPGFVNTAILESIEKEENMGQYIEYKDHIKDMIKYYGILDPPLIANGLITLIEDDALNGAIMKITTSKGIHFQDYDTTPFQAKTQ

Going from `COCCNC(=O)c1ccccc1NS(=O)(=O)c1ccc(C)c([N+](=O)[O-])c1` to `COC(=O)c1ccccc1NS(=O)(=O)c1ccc2[nH]c(=O)[nH]c2c1`, the activity change, negative = inhibition falls from 1.9% to -11.9%.

First: Brc1cccc(-c2nnc3n2CCC3)c1
Second: O=C(Nc1ccc2nc3n(c(=O)c2c1)CCCCC3)c1ccccc1Cl
The activity change, negative = inhibition of the first is higher: -11.6% for the first, -20.5% for the second.

Going from `Cc1cccc(NC(=O)CN2C(=O)CNC2=O)c1` to `Cc1cc(SCC(=O)NCCN2C(=O)CSC2=O)nc2ccccc12`, the activity change, negative = inhibition falls from -7.22% to -24.5%.

First: COc1ccnc(Oc2ccccc2)n1
Second: C=CCNCCCCOc1ccccc1
The activity change, negative = inhibition of the first is higher: -1.44% for the first, -5.77% for the second.

Compared with `O=[N+]([O-])c1ccc(N/N=C2/CCCCC2c2ccccn2)c([N+](=O)[O-])c1` (stereo unspecified), `COC(=O)c1cc(C(=O)N(Cc2ccccc2)c2ccccn2)cc([N+](=O)[O-])c1` is lower in activity change, negative = inhibition: -4.22% for the first, -15.3% for the second.

First: Cc1ccc(S(=O)(=O)N2CCOCC2)cc1C(=O)NC(=S)N(Cc1ccccc1)C(C)C
Second: Cc1ccccc1CN(c1ccc(C(=O)NCC2CCCO2)cc1)S(C)(=O)=O (stereo unspecified)
The activity change, negative = inhibition of the first is lower: -17.6% for the first, -4.02% for the second.

First: CCC(C(=O)OCC(=O)Nc1ccc(C(=O)Nc2ccc(OC)cc2)cc1)c1ccccc1 (stereo unspecified)
Second: CCOc1ncccc1C(=O)N(CC)CC(=O)Nc1ccc(NC(C)=O)cc1
The activity change, negative = inhibition of the first is lower: -12.4% for the first, -1.26% for the second.

Going from `Cc1nc2ccc(S(=O)(=O)NC(C(=O)N3CCCCCC3)C(C)C)cc2s1` (stereo unspecified) to `Cc1nc2ccc(C(=O)N3CCN(c4ccccc4)CC3)cc2s1`, the activity change, negative = inhibition falls from -2.12% to -2.92%.

First: O=C(N/N=C/c1ccc2c(c1)OCO2)c1ccc(Cn2cc([N+](=O)[O-])cn2)o1
Second: O=C(COC(=O)c1ccc(Cl)nc1)NCc1ccc2c(c1)OCO2
The activity change, negative = inhibition of the first is higher: -8.13% for the first, -9.81% for the second.

Compared with `C=CCN1C(=O)C(Cc2ccc(OCC)cc2)SC1=Nc1ccc(C(=O)O)cc1` (stereo unspecified), `CC(=O)Oc1ccc(C(=O)Nc2nccs2)cc1` is lower in activity change, negative = inhibition: -8.9% for the first, -13.6% for the second.

Compared with `Cc1ccc(C)c(OCC(=O)N2CCN(C(=O)c3ccco3)CC2)c1`, `CCN1C(=O)N[C@@H](CCc2ccccc2)C(C(=O)OC)=C1C` is lower in activity change, negative = inhibition: 1.99% for the first, -3.92% for the second.

First: CCc1nnc(NS(=O)(=O)c2ccc(NS(=O)(=O)c3ccccc3)cc2)s1
Second: COc1cc(NS(=O)(=O)c2ccccc2)ccc1-n1nc(C)cc1C
The activity change, negative = inhibition of the first is higher: 2.28% for the first, -3.88% for the second.

First: COc1cc(NS(=O)(=O)c2ccc(N=Cc3c(C)[nH]n(-c4ccccc4)c3=O)cc2)nc(OC)n1
Second: COc1ccc(NS(=O)(=O)c2ccc(NC(C)=O)cc2)cc1OC
The activity change, negative = inhibition of the first is lower: -14.8% for the first, -1.98% for the second.

Going from `NS(=O)(=O)c1ccc(NC(=O)COC(=O)C2(c3ccc(F)cc3)CCCC2)cc1` to `Cc1ccc(NC(=O)CC2S/C(=N/N=C3\CCCc4ccccc43)NC2=O)cc1` (stereo unspecified), the activity change, negative = inhibition rises from -17% to -13.9%.

Compared with `CCCCCCCCCOC1OC(CO)C(O)C(O)C1NC(C)=O` (stereo unspecified), `COCCCNC(=S)NC(=O)c1ccccc1` is lower in activity change, negative = inhibition: -3.92% for the first, -5.04% for the second.

Going from `C=CCNC(=O)c1cc2nc(C3CC3)cc(C(F)F)n2n1` to `COC(=O)c1cc2nc(-c3ccccc3)cc(C(F)(F)F)n2n1`, the activity change, negative = inhibition falls from -7.97% to -14.5%.

Going from `CN(C)/N=C/c1cc(Cl)cc([N+](=O)[O-])c1O` to `O=C(CC1NCCNC1=O)Nc1cc(Cl)cc(Cl)c1` (stereo unspecified), the activity change, negative = inhibition rises from -18.9% to -10.9%.

Compared with `O=C(NCC1CCCO1)/C(=C/c1ccc(Cl)cc1)NC(=O)c1ccccc1` (stereo unspecified), `O=C(NCC1CCCO1)c1ccc2ccccc2n1` (stereo unspecified) is lower in activity change, negative = inhibition: -23% for the first, -27.3% for the second.

First: Cc1ccc(C(=O)OCC(=O)NCc2ccc3c(c2)OCO3)s1
Second: COc1ccccc1-n1c(C)nc2cc(C(=O)NCc3ccc4c(c3)OCO4)ccc21
The activity change, negative = inhibition of the first is higher: -10.3% for the first, -21.3% for the second.

Compared with `COc1cc(C(=O)Nc2nccs2)cc(OC)c1OC`, `C/C=C/c1ccc(OCCOc2ccc(C=O)cc2OC)c(OC)c1` is lower in activity change, negative = inhibition: -15.1% for the first, -16.6% for the second.

Compared with `CC(OC(=O)c1ccccc1N1C(=O)C2C3CCC(C3)C2C1=O)C(=O)c1ccccc1` (stereo unspecified), `CC(=O)Nc1cccc(/C(C)=N/NC(=O)c2ccccc2Cl)c1` is higher in activity change, negative = inhibition: -11.4% for the first, -5.88% for the second.

First: CC(Cc1cccs1)NC(=O)NC1CCCCC1 (stereo unspecified)
Second: O=C(NCCN1CCOCC1)c1ccc2c(c1)ncn2C1CCCC1
The activity change, negative = inhibition of the first is lower: -17.9% for the first, -2.32% for the second.

Compared with `COCC(C)NC(=O)c1ccc(Cl)c(Cl)c1` (stereo unspecified), `COc1ccc(-c2nc(-c3ccccc3)oc2Nc2ccc3ccccc3c2)cc1` is higher in activity change, negative = inhibition: -23% for the first, -1.48% for the second.

In the case of `O=C(Cn1[nH]c(=O)c2ccccc2c1=O)Nc1cccc(-c2nnc3n2CCCCC3)c1`, the Potency is reported as 14.1 µM (active).
In the case of `Cc1nc2ccc(C(=O)N3CCSCC3)cc2s1`, the Potency is reported as 1.58 µM (active).
`CCc1nnc(NS(=O)(=O)c2ccc(N=Cc3c(C)[nH]n(-c4ccc(C)cc4)c3=O)cc2)s1` was tested, and the Potency was 25.1 µM (active).
In the case of `Oc1c(Cl)cc(Cl)c(Cl)c1Cc1c(O)c(Cl)cc(Cl)c1Cl`, the Potency is reported as 35.5 µM (active).
In the case of `CC1CCN(C(=O)c2cc3nc(C4CC4)cc(C(F)(F)F)n3n2)CC1`, the Potency is reported as 1.26 µM (active).
In the case of `O=C(/C=C/c1ccccc1[N+](=O)[O-])NCC1CCCO1` (stereo unspecified), the Potency is reported as 4.47 µM (active).
In the case of `Cc1cc(Br)ccc1SCC(=O)OCC(=O)NCc1ccc2c(c1)OCO2`, the Potency is reported as 25.1 µM (active).
In the case of `Cn1cccc1C(=O)Nc1nccs1`, the Potency is reported as 31.6 µM (active).
With `O=C(Nc1cc(=O)[nH]c2ncnn12)c1ccccc1Cl` the Potency was 22.4 µM (active).
In the case of `CC(Cc1cccs1)NC(=O)c1cccc(Cl)c1` (stereo unspecified), the Potency is reported as 7.94 µM (active).
`COc1ccccc1-n1cnc2cc(C(=O)NCC3CCCO3)ccc21` (stereo unspecified) was tested, and the Potency was 12.6 µM (active).
With `COc1ccccc1-n1cnc2cc(NS(=O)(=O)c3ccccc3)ccc21` the Potency was 14.1 µM (active).
For `COCCCNC(=O)c1ccc2c(c1)ncn2-c1ccccc1OC`, the Potency was 11.2 µM (active).

With `COC(=O)C1(C(C)=O)CC2=CC[C@H]3C(=O)N(c4ccccc4)C(=O)[C@H]3[C@@H]2Cc2ccccc2[C@@H]1C[N+](=O)[O-]` (stereo partly specified) the activity change, negative = inhibition was -2.53% and -4.27%.
In the case of `Oc1c(Cl)cc(Cl)c(Cl)c1Cc1c(O)c(Cl)cc(Cl)c1Cl`, the activity change, negative = inhibition is reported as -15.8% and -6.53%.
